# Laboratory results as given in PubChem BioAssay (NCATS).
# Results filed as inconclusive are left out. Where a call stands in place of a potency, no number is given. Activity calls are given as the source filed them. Calls follow the shape of the dose curve; as a rule, active = well fitted inhibition curve with a large enough effect; inconclusive = small, poorly fitted or top-dose-only effect; inactive = no such curve, though single readings can be large or run the other way.
# Test: Primary fluorescence-based thiol-reactive (MSTI) qHTS assay for identification of artifact compounds. (AID 1845221); also: nearly all actives have a fitted effect of over 65% in size;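 as to activity change, negative = thiol reactive: thiol-reactive compounds lower the probe fluorescence signal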
# Conditions: MSTI thiol-reactivity probe, 1 h; series mostly up to 53.8 µM
# How it was run: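 A multi-concentration qHTS design tested compounds against 4 uM MSTI, pH 7.4 phosphate-buffered saline. Plates were protected from light for 1 h at room temperature before imaging fluorescence.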
# Potency is read from the fitted curve at half-maximal effect.
SMILES,Potency,"activity change, negative = thiol reactive"
COC1=CC(=O)O[C@@H](CCc2ccccc2)C1,inactive,–
CN1C(=O)N(c2ccc(C#N)c(C(F)(F)F)c2)C(=O)[C@]1(CO)c1ccccc1,inactive,–
CCCCCCn1c(=O)c(C(=O)Nc2ccc(C(=O)OCCC)cc2)c(O)c2ccccc21,–,-6.91% [at 11.5 µM] (inactive)
CO[C@@H]1[C@H](O)[C@@H](O[C@@H]2C[C@H]3CC[C@@H]4C(CC[C@]5(C)[C@@H](C6=CC(=O)OC6)CC[C@]45O)[C@@]3(C)[C@H](O)C2)O[C@H](C)[C@@H]1O[C@@H]1O[C@H](CO)[C@@H](O)[C@H](O)[C@H]1O (some centres undefined),inactive,–
COC1CC(OC2CCC3(C)C(=CCC4C3CCC3(C)C(C(C)OC5OC(COC6OC(CO)C(O)C(O)C6O)C(O)C(O)C5O)CCC43O)C2)OC(C)C1OC1OC(C)C(O)C(OC)C1O (centres undefined),–,0.542% [at 11.5 µM] (inactive)
CO[C@H]1[C@H](O)[C@H](O[C@H]2CC[C@]3(C)C4CC[C@]5(C)[C@H](C6=CC(=O)OC6)CC[C@]5(O)C4CC[C@@H]3C2)O[C@@H](C)[C@@H]1O (some centres undefined),inactive,–
O=C(O)c1ccnc2cc(C(OCCN3CCCCC3)c3ccccc3Cl)[nH]c12 (centres undefined),inactive,–
COc1cc(C)[nH]c(=O)c1CNC(=O)c1c(C)n([C@H](C)C2CCOCC2)c2ccccc12,inactive,–
CN1CCCC1CCOC(c1cc2nccc(C(=O)O)c2[nH]1)c1ccccc1Cl (centres undefined),inactive,–
COC1CC(O[C@H]2CC[C@]3(C=O)C4CC[C@]5(C)[C@@H](C6=CC(=O)OC6)CC[C@]5(O)[C@@H]4CC[C@]3(O)C2)OC(C)C1O[C@@H]1O[C@H](CO)[C@@H](O)[C@H](O)[C@H]1O (some centres undefined),inactive,–
Cn1ncnc1COc1nn2c(-c3c(F)cccc3F)nnc2cc1C1CCC1,inactive,–
CC(C)[C@@H](CN1CC[C@@](C)(c2cccc(O)c2)[C@@H](C)C1)NC(=O)[C@H]1Cc2ccc(O)cc2CN1,inactive,–
COC(=O)C12C(=O)C(C)(O)C(=O)C1(C)C(C)=CC1C34CCC(OC3=O)C(C)(CO)C4CCC12C (centres undefined),2.6 µM (active),–
C=C(C)[C@H]1O[C@H]2CC[C@@]3(C)[C@@](O)(CC[C@H]4[C@@H]5OC(C)(C)[C@H]6C[C@@H]7C(=C)Cc8c(Cl)cc9[nH]c(c5c9c8[C@@]76O)[C@@]43C)[C@]23O[C@@H]3[C@H]1O,6.3 µM (active),–
C=C[C@H]1CN2CC[C@H]1C[C@@H]2[C@@H](O)c1ccnc2ccccc12,inactive,–
Clc1ccc(OCC2=NCCN2)cc1Cl,inactive,–
CC(C)(C)c1cc(C(C)(C)C)c2c(c1)C(O)(C(F)(F)F)C(=O)O2 (centres undefined),9.47 µM (active),–
CCOc1ccccc1-n1c(C(C)N2CCN(C(=O)COc3ccc(Cl)cc3)CC2)nc2ccccc2c1=O (centres undefined),inactive,–
CC[C@H]1CN2CC[C@H]1C[C@H]2[C@H](O)c1ccnc2ccc(OC)cc12,inactive,–
COC1CC(OC2CCC3(C=O)C(CCC4C3CCC3(C)C(C5=CC(=O)OC5)CCC43O)C2)OC(C)C1OC1OC(CO)C(O)C(O)C1O (centres undefined),inactive,–
CC(=O)OC1CC(O)C2(C)C(CC(OC(C)=O)C3(C)C2CCC2(C)C(c4ccoc4)C(=O)C4OC423)C1(C)C (centres undefined),inactive,–
CC1=C2C[C@H]3[C@@H](CC=C4C[C@@H](O)CC[C@@]43C)[C@@H]2CC[C@]12O[C@@H]1C[C@H](C)CN[C@H]1[C@H]2C,inactive,–
CCN1C[C@]2(OC(=O)c3ccccc3NC(C)=O)CC[C@H](OC)[C@@]34[C@@H]2C[C@@H]([C@@H]13)[C@@]1(O)C[C@H](OC)[C@H]2C[C@@H]4[C@]1(O)[C@H]2OC,inactive,–
C[C@H](NC(=O)Cc1cc(F)cc(F)c1)C(=O)N[C@@H]1N=C(c2ccccc2)c2ccccc2N(C)C1=O,inactive,–
OC1(c2ccc(Cl)cc2)c2ccccc2C2=NCCN21 (centres undefined),inactive,–
CCCN1CCO[C@H]2c3cc(O)ccc3OC[C@@H]21,inactive,–
CCCCCOc1cc2c(cc1-c1cc(/C=C/C(=O)O)ccc1O)C(C)(C)CCC2(C)C,inactive,–
C/C=C(\C)C(=O)OC1CC2C(CC=C3CC(OC4CC(OC)C(OC5CC(OC)C(OC6OC(C)C(OC7OC(CO)C(O)C(O)C7O)C(OC)C6O)C(C)O5)C(C)O4)CCC32C)C2(O)CCC(C(C)=O)C12C (centres undefined),–,19.1% [at 11.5 µM] (inactive)
CN[C@H]1[C@H](O)[C@H](O[C@@H]2[C@@H](O)[C@H](O[C@H]3O[C@H]([C@H](C)O)[C@@H](O)[C@H](O)[C@H]3N)[C@@H](N)C[C@H]2N)OC[C@@]1(C)O,inactive,–
